The source of these data is ChEMBL document CHEMBL1157539, “Thousands of chemical starting points for antimalarial lead identification” (Nature, 2010).

Holding throughout (assay type): functional
Assay [1] has as its system Plasmodium falciparum. The assay is described as follows: GSK_TCMDC: Inhibition of Plasmodium falciparum 3D7 in whole red blood cells, using parasite LDH activity as an index of growth. Test compounds present at 2uM.
For assay [2], the system named is Plasmodium falciparum. The assay is described as follows: GSK_TCMDC: Inhibition of Plasmodium falciparum Dd2 in whole red blood cells, using parasite LDH activity as an index of growth. Test compounds present at 2uM.
In assay [3] the test system is HepG2. The assay can be described thus: GSK_TCMDC: Percent inhibition of human HepG2 cell line. Test compounds present at 10uM.

As to `CN(C)CCOc1cc(NC(=O)Nc2ccc(Oc3ccccc3)cc2)ccc1I.Cl`, the Inhibition is 89% in assay [1], 4% in assay [2] and 13% in assay [3].

Turning to `CC(=O)OC[C@H]1O[C@@H](C#Cc2ccccc2)[C@H](OC(C)=O)[C@@H](OC(C)=O)[C@@H]1OC(C)=O`, the figures for the Inhibition in assay [1], in assay [2] and in assay [3] were 95%, 90% and 5%, respectively.

Consider `COc1ccc2nccc(NC(=O)C3(O)CCC(NCc4ncc5c(c4Cl)OCCO5)CC3)c2n1.Cl` (stereo not drawn), for which the results for the Inhibition in assay [1], in assay [2] and in assay [3] were 83%, 59% and 21%, respectively.

Regarding `Cc1nc(C)c(-c2ccc(-c3ccc(F)cc3)cc2)c(O)c1Br`, the Inhibition in assay [1] was 94%; in assay [2] it was 52%; in assay [3] it was 12%.

For the compound `Br.CC(=O)Nc1nc(C)c(-c2csc(Nc3ccc(Cl)cc3)n2)s1`, the Inhibition is recorded as 96% in assay [1], 93% in assay [2] and 14% in assay [3].

On to `CC(C)CNCc1cccc(-c2ccc(CNc3ccc(C(=O)c4ccccc4)cc3)cc2)c1.O=C(O)C(F)(F)F`, for which the Inhibition turned out to be 97% in assay [1], 0% in assay [2] and 10% in assay [3].

For the compound `CCN1CCN(c2cc(C)c3cc(NC(=O)c4cccc([N+](=O)[O-])c4)ccc3n2)CC1`, the Inhibition in assay [1] is recorded as 99%; in assay [2] it was 73%; in assay [3], 74%.

As for `CC(C)C[C@H](NC(=O)c1cc2ccccc2s1)C(=O)N[C@H]1CCN(Cc2ccc(OC[C@@H]3CCCN3C)c(Cl)c2)C1.O=C(O)C(F)(F)F`, the Inhibition in assay [1] was found to be 100%; in assay [2], 81%; in assay [3] it was 83%.

With `N=C(N)NC(=O)Nc1cc(Br)c(Br)c(Br)c1`, the values for the Inhibition in assay [1], in assay [2] and in assay [3] were 100%, 89% and 0%, respectively.

On to `COc1ccc(C(=O)CCC(=O)N(CCC2CCCN2C)Cc2ccc(-c3ccc(CNCCc4ccc(S(C)(=O)=O)cc4)cn3)cc2)cc1F.O=C(O)C(F)(F)F` (stereo not drawn), for which the Inhibition in assay [1] came out at 93%; in assay [2], 45%; in assay [3] it was 13%.

Take `Cn1cccc1CCNCc1ccc(-c2cccc(-c3nc4ccccc4[nH]3)c2)cc1.O=C(O)C(F)(F)F`: the Inhibition stood at 88% in assay [1], 66% in assay [2] and 1% in assay [3].

`Cc1cccc2nc(-c3cccc(-c4ccc(NC(=O)CN5CCN(C)CC5)cc4)c3)[nH]c12`: the Inhibition in assay [1] is listed as 100%; in assay [2], 99%; in assay [3] it was 45%.

Take `CCCNCc1ccc(-c2ccc(CN(CCOC)C(=O)/C=C/c3ccccc3C)cc2)nc1.O=C(O)C(F)(F)F`: the Inhibition is 95% in assay [1], 39% in assay [2] and 13% in assay [3].

Consider `CN1CCc2cc(NS(=O)(=O)c3ccc(-c4ccc(Cl)s4)cc3)c(N3CCCCC3)cc2CC1.Cl`, for which the results for the Inhibition in assay [1], in assay [2] and in assay [3] were 98%, 29% and 14%, respectively.

Regarding `O=C(/C=C/c1ccc(Cl)c(Cl)c1)NC1CCC(CN2CCC(Cc3c[nH]c4ccccc34)CC2)CC1` (stereo not drawn), the figures for the Inhibition in assay [1], in assay [2] and in assay [3] were 100%, 9% and 25%, respectively.

`Br.CC(CCON1C(N)=NC(N)=NC1(C)C)c1ccc(Cl)cc1` (stereo not drawn): the Inhibition in assay [1] came out at 93%; in assay [2], 97%; in assay [3], 64%.

As for `COc1cccc(Nc2nc(C)cc(Nc3cccc(C#N)c3)n2)c1`, the Inhibition turned out to be 100% in assay [1], 92% in assay [2] and 0% in assay [3].

Take `COc1ccc2nccc([C@@H](O)CN3CCC(NCCOc4cccc(C(F)(F)F)c4Cl)CC3)c2c1.O=C(O)C(=O)O`: the Inhibition in assay [1] is 100%; in assay [2], 98%; in assay [3], 13%.

In the case of `Cc1ccc(Nc2nnc(SCC(=O)Nc3ccc(CN4CCCC4)cc3)s2)cc1`, the Inhibition in assay [1] stood at 91%; in assay [2] it was 0%; in assay [3] it was 4%.

On to `CC(NCC(O)Cn1c2ccccc2c2ccccc21)c1ccccc1.O=C(O)c1ccccc1` (stereo not drawn), for which the Inhibition in assay [1] is 96%; in assay [2], 85%; in assay [3], 37%.

Turning to `COc1ccccc1CN1CCC(CNC(=O)c2cc(-c3cccc(C(F)(F)F)c3)cs2)C1.O=C(O)C(F)(F)F` (stereo not drawn), the Inhibition in assay [1] was determined as 84%; in assay [2] it was 1%; in assay [3] it was 25%.

Regarding `CS(=O)(=O)O.CSc1ccc2ccccc2c1CCNCCCCNCCc1c(SC)ccc2ccccc12`, the Inhibition is listed as 100% in assay [1], 60% in assay [2] and 99% in assay [3].

Take `COc1ccc(C(=O)NC(Nc2ccc([N+](=O)[O-])cc2)C(Cl)(Cl)Cl)cc1` (stereo not drawn): the Inhibition in assay [1] is 95%; in assay [2], 83%; in assay [3], 15%.

Consider `COc1ccc2nccc([C@@H](O)CN3CCC(NCc4cc5ccccc5nn4)CC3)c2c1.O=C(O)C(=O)O`, for which the Inhibition in assay [1] amounted to 94%; in assay [2] it was 16%; in assay [3], 5%.

`Cc1ccccc1C1CCN(C2CCC(NC(=O)c3ccc(-c4cc(C(F)(F)F)nn4C)s3)CC2)CC1` (stereo not drawn): the Inhibition in assay [1] amounted to 98%; in assay [2], 68%; in assay [3], 42%.

On to `COc1cccc(CNC(=O)[C@H]2CNCCN2C(=O)CCCc2ccccc2)c1.O=C(O)C(F)(F)F`, for which the Inhibition in assay [1] is 91%; in assay [2], 95%; in assay [3], 56%.

As for `O=S(=O)(Nc1ccc(CCN2CCC(N3CCCCC3)CC2)cc1)c1cccc(C(F)(F)F)c1`, the Inhibition in assay [1] came out at 100%; in assay [2], 15%; in assay [3], 20%.

`CCCCc1ccc(S(=O)(=O)Nc2ccc3c(c2)CCN(Cc2c[nH]c4cnccc24)CC3)cc1.O=C(O)C(F)(F)F`: the Inhibition in assay [1] was 99%; in assay [2], 12%; in assay [3], 41%.

Turning to `NCC1CCCN1Cc1cccc(-c2ccc(-c3nc4cc(C(F)(F)F)ccc4[nH]3)cc2)c1.O=C(O)C(F)(F)F` (stereo not drawn), the Inhibition in assay [1] turned out to be 100%; in assay [2], 95%; in assay [3], 20%.

`O=C(O)C(F)(F)F.O=[N+]([O-])c1cccc(CNCC2CCN(CCc3ccccc3)CC2)c1`: the results for the Inhibition in assay [1], in assay [2] and in assay [3] were 98%, 11% and 15%, respectively.

Regarding `COc1ccc(CN(C)Cc2ccc(NC(=O)c3cccc4c(=O)c5cccc(C)c5[nH]c34)cc2)cc1OC`, the Inhibition is given as 92% in assay [1], 22% in assay [2] and 7% in assay [3].
